# According to PubChem BioAssay:
# Records with an inconclusive call do not appear. Activity calls are given as the source filed them. Cut-off read from the data, not from the text of the source, unless noted: active = inhibition above about 80%; inactive = the rest.
# What was measured:
# [1] = JHH-DIPG-1 glioma cell viability, MIPE5.0 library, CellTiter-Glo luminescence, qHTS (AID 1347067; cut-off not given, nearly all actives have AC50 up to about 26 µM;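 note: cells exposed to compound for 48 hours before readout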); details: JHH-DIPG-1 glioma viability, CellTiter-Glo ATP luminescence
# [2] = growth inhibition of DIPG cells – cell-based, MIPE5.0 library, qHTS (AID 1347068; cut-off not given, nearly all actives have IC50 up to about 30 µM); details: SU-DIPG-XXV viability
# [3] = viability loss in pontine glioma line – cell-based, SU-DIPG-XXV, MIPE5.0, CellTiter-Glo, qHTS, dose response (AID 1347065; cut-off not given, nearly all actives have AC50 up to about 26 µM;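 note: cells exposed to compound for 48 hours before ATP readout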); details: CellTiter-Glo ATP luminescence
# [4] = growth inhibition, single agent or in combination, cell-based, chromothripsis tumors, cisplatin or BGB combos (AID 1671449); details: LFS_MB_P medulloblastoma cells;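 note: cells exposed for 96 hours; 0% = vehicle DMSO and 100% = killing by high DMSO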
# [5] = growth inhibition, single agent and combos, cell-based, chromothripsis tumors, cisplatin or BGB combos (AID 1671450); details: HDN33 neuroblastoma cells, stronger effect = higher value;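 note: cells exposed to compound for four days; 0% = vehicle DMSO and 100% = cell killing by high DMSO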
# [6] = growth inhibition, single agents and combos, ICB984, cell-based, cisplatin or BGB combos, synergistic combos for chromothripsis tumors (AID 1671451; call rule not given here;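 note: cells exposed for 96 hours before readout; 0% = vehicle DMSO and 100% = killing by high DMSO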); details: ICB984 medulloblastoma cells, drug combinations, stronger effect = higher value
# [7] = growth inhibition, single agents and combos, LFS_MB_1R, cell-based, cisplatin or BGB combos, synergistic combos for chromothripsis tumors (AID 1671452); details: LFS_MB_1R medulloblastoma cells, stronger effect = higher value;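 note: cells exposed for 96 hours before readout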
# [8] = growth inhibition, single agents and combos, HTB85, cell-based, BGB or cisplatin IC20 combos, synergistic combos for chromothripsis tumors (AID 1671453); details: HTB85 osteosarcoma cells, drug combinations, stronger effect = higher value;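 note: cells exposed for 96 hours before readout; 0% = vehicle DMSO and 100% = high DMSO killing control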
# [9] = growth inhibition, single agents and combos, CRL2098, cell-based, BGB or cisplatin IC20 combos, synergistic combos for chromothripsis tumors (AID 1671454); details: CRL2098 osteosarcoma cells, drug combinations, stronger effect = higher value;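 note: cells exposed for 96 h before readout; 0% = vehicle DMSO and 100% = killing by high DMSO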
# [10] = growth inhibition, single agents and combos, HD-MB03, cell-based, BGB or cisplatin IC20 combos, synergistic combos for chromothripsis tumors (AID 1671455; in the data active = inhibition above about 83%;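 note: 0% = vehicle DMSO and 100% = high DMSO as cytotoxic control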); details: HD-MB03 medulloblastoma cells, stronger effect = higher value
# [11] = growth inhibition, single agents and combos, UWB1.289, cell-based, BGB or cisplatin combos, synergistic combos for chromothripsis tumors (AID 1671456); details: UWB1.289 ovarian carcinoma cells, stronger effect = higher value;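 note: cells exposed to compound for four days; 0% = vehicle DMSO and 100% = killing by high DMSO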
# [12] = growth inhibition, single agents and combos, LFS_MB_2R, cell-based, cisplatin combos, synergistic combos for chromothripsis tumors (AID 1671457); details: LFS_MB_2R medulloblastoma cells, stronger effect = higher value;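 note: cells exposed to compound for four days before readout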
# [13] = growth inhibition, MDA-MB-436, cell-based, BGB or cisplatin combos, synergistic combos for chromothripsis tumors (AID 1671458; call rule not given here;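 note: cells exposed for 96 hours; 0% = vehicle DMSO and 100% = killing by high DMSO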); details: MDA-MB-436 breast carcinoma growth inhibition, drug combinations, stronger effect = higher value
# [14] = UWB1.289_BRCA1 ovarian cancer growth, cell-based, BGB or cisplatin combinations (AID 1671459); details: UWB1.289 BRCA1 ovarian carcinoma, drug combinations, stronger effect = higher value
# [15] = drug combination toxicity in non-malignant astrocytes – cell-based, BGB or cisplatin IC20 combos, cytotoxicity control for chromothriptic childhood tumor combination screen (AID 1671460); details: Human astrocytes, viability inhibition, drug combinations, at 0.5 µM, stronger effect = higher value;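 note: cells exposed to compounds for 96 hours before viability readout; 0% = vehicle and 100% = killing control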
# [16] = BT084 cell growth, single and combined drugs, ICGC_MB145, cisplatin and BGB IC40 combos (AID 1671461); details: BT084 medulloblastoma cells, drug combinations, stronger effect = higher value;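 note: cells exposed to drugs for 96 hours; 0% = vehicle DMSO and 100% = high DMSO full killing control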
# [17] = RCMB18 cell growth, single agent and combined, cisplatin and BGB IC40 combos (AID 1671462); details: RCMB18 medulloblastoma cells, stronger effect = higher value;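 note: cells exposed to compound for four days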
# [18] = CRL1545 cell growth, single agent and combined, cisplatin and BGB IC20 combos (AID 1671464); details: CRL1545 osteosarcoma cells, stronger effect = higher value;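 note: cells exposed to compound for 96 hours before readout; 0% = vehicle DMSO and 100% = high DMSO killing control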
# [19] = measured here: combination with BGB IC40, at 0.05 µM
# [20] = measured here: with BGB IC20 combination, at 0.5 µM
# [21] = measured here: with cisplatin IC20 combination, at 0.5 µM
# [22] = measured here: combination with cisplatin, at 0.5 µM
# [23] = measured here: combination with cisplatin, at 5 µM
compound,measurement,setting,value
O=C1C(c2c(O)[nH]c3ccccc23)=Nc2ccccc21,outcome,[1],inactive
same,outcome,[2],inactive
CC1CNc2c(cccc2S(=O)(=O)N[C@@H](CCCN=C(N)N)C(=O)N2CC[C@@H](C)C[C@@H]2C(=O)O)C1 (stereo partly drawn),outcome,[3],inactive
same,outcome,[1],inactive
same,outcome,[2],inactive
NC(=O)c1ncn(C2OC(CO)C(O)C2O)n1 (stereo not drawn),inhibition,"[4]; at 0.5 µM, stronger effect = higher value",-16.1% (inactive)
same,inhibition,"[4]; measured here: combination with BGB IC20, at 0.005 µM",-16.5%
same,inhibition,"[4]; measured here: combination with BGB IC40, at 0.005 µM",25.4%
same,inhibition,[4]; [19],-2.38%
same,inhibition,"[4]; measured here: combination with cisplatin, at 0.5 µM, stronger effect = higher value",-6.01%
same,inhibition,"[4]; measured here: combination with cisplatin, at 5 µM, stronger effect = higher value",-20.9%
same,inhibition,"[5]; BGB combo, at 5 µM",31.2%
same,inhibition,[5]; at 0.5 µM,2.73% (inactive)
same,inhibition,"[5]; cisplatin combo, at 5 µM",-8.56%
same,inhibition,[5]; [20],6.96%
same,inhibition,[5]; [21],2.48%
same,inhibition,"[5]; single agent, at 5 µM",14%
same,inhibition,"[6]; BGB IC20 combo, at 0.005 µM",3.66%
same,inhibition,"[6]; BGB IC40 combo, at 0.005 µM",-0.335%
same,inhibition,"[6]; BGB IC40 combo, at 0.05 µM",6.2%
same,inhibition,[6]; at 0.5 µM,-10.2% (inactive)
same,inhibition,"[6]; cisplatin combo, at 0.05 µM",6.2%
same,inhibition,"[6]; cisplatin combo, at 0.5 µM",-6.29%
same,inhibition,"[6]; cisplatin combo, at 5 µM",-17.4%
same,inhibition,"[6]; measured here: 5 uM single agent, at 5 µM",-2.81%
same,inhibition,[7]; at 0.5 µM,-9.72% (inactive)
same,inhibition,[7]; [19],-31.9%
same,inhibition,[7]; [22],21.6%
same,inhibition,[7]; [23],-1.97%
same,inhibition,[8]; at 0.5 µM,4.41% (inactive)
same,inhibition,"[8]; measured here: with BGB IC20, at 0.5 µM",-12.9%
same,inhibition,"[8]; measured here: with BGB IC20, at 5 µM",10.8%
same,inhibition,"[8]; measured here: with cisplatin IC20, at 0.5 µM",14.3%
same,inhibition,"[8]; measured here: with cisplatin IC20, at 5 µM",0.254%
same,inhibition,"[8]; single agent, at 5 µM",2.26%
same,inhibition,[9]; at 0.5 µM,-9.01% (inactive)
same,inhibition,"[9]; measured here: combination with BGB at IC20, at 0.5 µM",-25.7%
same,inhibition,"[9]; measured here: combination with cisplatin at IC20, at 0.5 µM",-6.71%
same,inhibition,[10]; at 0.5 µM,-4.13% (inactive)
same,inhibition,"[10]; measured here: combo with BGB at IC20, at 0.5 µM",-1.27%
same,inhibition,"[10]; measured here: combo with cisplatin at IC20, at 0.5 µM",-10.7%
same,inhibition,[11]; at 0.5 µM,3.07% (inactive)
same,inhibition,"[11]; measured here: inhibition with BGB combination, at 0.05 µM",9.47%
same,inhibition,"[11]; measured here: inhibition with cisplatin combination, at 0.05 µM",-5.32%
same,inhibition,[12]; at 0.5 µM,1.38% (inactive)
same,inhibition,[12]; [22],-4.76%
same,inhibition,[12]; [23],3.14%
same,inhibition,[13]; at 0.5 µM,-5.54% (inactive)
same,inhibition,"[13]; measured here: BGB combination, at 0.5 µM",2.04%
same,inhibition,"[13]; measured here: BGB combination, at 5 µM",-7.02%
same,inhibition,"[13]; measured here: cisplatin combination, at 0.5 µM",-11.9%
same,inhibition,"[13]; measured here: cisplatin combination, at 5 µM",6.23%
same,inhibition,"[14]; BGB combination, concentration series, at 5 µM",5.54%
same,inhibition,[14]; at 0.5 µM,1.33% (inactive)
same,inhibition,"[14]; cisplatin combination, concentration series, at 5 µM",1.04%
same,inhibition,[15],-5.97% (inactive)
same,inhibition,[15]; measured here: combo with BGB IC20,-5.76%
same,inhibition,[15]; measured here: combo with cisplatin IC20,-5.35%
same,inhibition,[16]; at 0.5 µM,6.99% (inactive)
same,inhibition,"[16]; cisplatin combination, at 0.5 µM",12.1%
same,inhibition,"[16]; cisplatin combination, at 5 µM",-28.4%
same,inhibition,"[16]; measured here: BGB IC40 combination 0.05 uM, at 0.05 µM",25.7%
same,inhibition,"[16]; single agent, at 5 µM",8.51%
same,inhibition,[17]; at 0.5 µM,9.1% (inactive)
same,inhibition,"[17]; cisplatin combo, at 5 µM",13.6%
same,inhibition,"[17]; measured here: BGB IC40 combination, at 0.05 µM",7.76%
same,inhibition,[17]; [22],29.4%
same,inhibition,"[17]; single agent, at 5 µM",-9.79%
same,inhibition,[18]; at 0.5 µM,-15.9% (inactive)
same,inhibition,[18]; [20],-14.4%
same,inhibition,[18]; [21],-16.7%
same,inhibition,"[18]; single agent, at 0.05 µM",17.7%
same,inhibition,"[18]; single agent, at 5 µM",-14.1%
